Inconclusive results are not listed. Calls of active or inactive are those of the source. Unless noted, the call rests on the fitted dose curve; in most records, active means well fitted curve in the direction sought with a large enough effect; inconclusive means small, poorly fitted or top-dose-only effect, or another doubt; inactive means no such curve, though single readings can be large; an effect the other way counts as inactive or inconclusive.
Experiments:
[1] = tested on: HIV-1 nucleocapsid protein NCp7 (binding to TG oligonucleotide); test: HIV Nucleocapsid (AID 346; call rule not given here;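 further: potency means the concentration at half of the fitted maximal effect; potency is for inhibitors that block NC binding and lower polarization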); conditions: HIV-1 NC / fluorescein-TGTGTGTG probe, fluorescence polarization
How it was run: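 Fluorescence polarization readout: labelled TG4xF oligo (10 nM) with 100 nM nucleocapsid protein, high-salt (250mM NaCl) Hepes pH 7.5 buffer containing zinc and fresh reducing agents. Compounds added by pin tool; incubation 1 hr, room temperature.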

[2] = AP1 Signaling Pathway (AID 357; active means well fitted curve in either direction with a large enough effect, not every such curve was filed as active; further: on the % scale 0 is the no-effect control and ±100 the full control effect)
How it was run: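 ME-180 cells with beta-lactamase reporter under AP-1 response element, stimulated with EC50 EGF; compounds tested in titration series, 5 h at 37 °C. CCF4 substrate added 2.5 h at room temperature; 460/530 nm emission ratio gave %activity and AC50.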

[3] = NFAT Signaling Pathway (AID 444; active means well fitted curve in either direction with a large enough effect, not every such curve was filed as active;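 further: carbachol stimulus at about its EC50 of 1 µM final; on the % scale 0 is the no-effect control and ±100 the full control effect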); conditions: Jurkat NFAT-bla M1, carbachol, beta-lactamase ratio, 5 h
How it was run: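 Read-out: CCF4 FRET ratio (460 nm/530 nm) after 1 h RT dye loading, used for %activity and AC50 from titration series. Cells: Jurkat NFAT-β-lactamase/M1 line, treated with compound plus 1 uM carbachol for 5 h, 37 °C.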

[4] = Stat Signaling Pathway (AID 446; active means well fitted curve in either direction with a large enough effect, not every such curve was filed as active;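 further: ME-180 cervical cancer cells given 40 pM IL-6 alongside compound; SIE-controlled beta-lactamase reporter measured as 460/530 nm FRET emission ratio; on the % scale 0 is the no-effect control and ±100 the full control effect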)
How it was run: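 Reporter line: ME-180 cervical carcinoma, SIE-beta-lactamase. Treatment: compound with 40 pM IL-6, 5 hrs, 37 C, in low-serum OPTI-MEM with 10 mM HEPES pH 7.3. Detection: 460/530 nm fluorescence.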

[5] = target: Glucocorticoid receptor (Homo sapiens) (UniProt P04150); test: GR-EFC Redistribution (AID 451; calls by dose curve; further: potency means the concentration at half of the fitted maximal effect); conditions: CHO-K1 GR-EFC translocation, beta-gal luminescence, 2 h
Glucocorticoid receptor (Homo sapiens), sequence (P04150 whole entry, looked up, the tested form may be a part): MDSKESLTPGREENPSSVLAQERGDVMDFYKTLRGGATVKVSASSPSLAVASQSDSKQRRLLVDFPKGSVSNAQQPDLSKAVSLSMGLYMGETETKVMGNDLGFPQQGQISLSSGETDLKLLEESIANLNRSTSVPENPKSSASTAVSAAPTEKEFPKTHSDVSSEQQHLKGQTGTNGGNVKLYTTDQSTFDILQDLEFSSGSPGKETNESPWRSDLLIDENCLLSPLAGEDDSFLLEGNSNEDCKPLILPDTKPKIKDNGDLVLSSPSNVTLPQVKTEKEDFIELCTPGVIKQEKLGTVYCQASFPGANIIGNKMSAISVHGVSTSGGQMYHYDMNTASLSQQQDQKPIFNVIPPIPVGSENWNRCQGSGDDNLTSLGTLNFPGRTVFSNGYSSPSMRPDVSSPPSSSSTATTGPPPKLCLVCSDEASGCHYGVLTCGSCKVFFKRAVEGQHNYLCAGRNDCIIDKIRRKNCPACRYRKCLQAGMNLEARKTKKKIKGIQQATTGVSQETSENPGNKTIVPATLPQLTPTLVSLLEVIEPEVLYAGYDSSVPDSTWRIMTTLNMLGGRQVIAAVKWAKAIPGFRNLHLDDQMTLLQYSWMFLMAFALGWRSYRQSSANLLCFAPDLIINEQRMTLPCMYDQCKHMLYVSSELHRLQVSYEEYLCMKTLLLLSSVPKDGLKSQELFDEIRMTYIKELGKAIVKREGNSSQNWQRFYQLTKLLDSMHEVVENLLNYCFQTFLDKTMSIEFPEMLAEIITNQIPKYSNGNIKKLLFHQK
How it was run: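 Translocation of GR-ED fusion to nuclear EA restores b-gal, read by luminescence after 1 h room-temperature detection. Engineered CHO-K1 biosensor cells, 1,000/well, exposed 2 h at 37 C to titrations up to 46 uM final.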

[6] = target: Mitogen-activated protein kinase 10 (Mus musculus) (UniProt Q61831); test: JNK3 AlphaScreen Assay (AID 530; active means well fitted curve in either direction with a large enough effect, not every such curve was filed as active;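 further: kinase came from lysate of stimulated human HepG2 cells; signal reports phosphorylation of biotinylated GST-cJun 1-79 at Ser73 with 10 µM ATP; on the % scale 0 is the no-effect control and ±100 the full control effect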)
How it was run: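 Room-temperature AlphaScreen kinase assay; pre-activated HepG2 lysate as JNK3 source, biotin-GST-cJun(1-79) substrate, 10 uM ATP, compound 15 min preincubation.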

[7] = target: 3',5'-cyclic-AMP phosphodiesterase 4B (Homo sapiens) (UniProt Q07343); test: qHTS Assay for Inhibitors of PDE-IV (AID 607; active means well fitted activation curve with a large enough effect in the main read-out, with a control signal flat, not every such curve was filed as active; further: % of control where 0% means no effect)
3',5'-cyclic-AMP phosphodiesterase 4B (Homo sapiens), sequence (Q07343 whole entry, looked up): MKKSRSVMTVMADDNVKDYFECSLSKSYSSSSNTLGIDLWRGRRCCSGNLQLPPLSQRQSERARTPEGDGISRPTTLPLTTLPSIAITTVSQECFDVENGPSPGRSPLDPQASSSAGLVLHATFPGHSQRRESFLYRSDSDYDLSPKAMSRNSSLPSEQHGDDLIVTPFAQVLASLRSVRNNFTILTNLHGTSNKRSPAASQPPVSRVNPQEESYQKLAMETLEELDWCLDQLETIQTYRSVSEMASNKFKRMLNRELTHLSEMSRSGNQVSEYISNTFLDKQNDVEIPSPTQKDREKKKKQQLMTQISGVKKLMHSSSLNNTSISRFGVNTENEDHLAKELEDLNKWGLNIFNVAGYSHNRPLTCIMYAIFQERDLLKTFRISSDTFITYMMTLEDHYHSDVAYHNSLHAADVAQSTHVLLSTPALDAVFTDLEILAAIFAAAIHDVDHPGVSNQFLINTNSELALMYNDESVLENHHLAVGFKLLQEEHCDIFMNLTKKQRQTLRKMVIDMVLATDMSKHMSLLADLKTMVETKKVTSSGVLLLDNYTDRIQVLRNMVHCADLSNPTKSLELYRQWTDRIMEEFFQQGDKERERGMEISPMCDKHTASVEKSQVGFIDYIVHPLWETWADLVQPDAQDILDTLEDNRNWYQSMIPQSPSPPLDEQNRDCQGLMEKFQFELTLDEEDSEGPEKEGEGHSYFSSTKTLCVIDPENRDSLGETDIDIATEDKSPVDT
How it was run: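 Cell-based read-out of cAMP via a modified cyclic nucleotide-gated channel and membrane potential dye (535/590 nm) in HEK293 cells expressing PDE4 endogenously. Compounds tested up to 22.9 uM final; 100 uM RO 20-1724 reference.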

[8] = target: Cytochrome P450 3A4 (Homo sapiens) (UniProt P08684); test: qHTS Assay for Activators of Cytochrome P450 3A4 (AID 885); further: nearly all actives have a fitted effect of over 65% in size
Cytochrome P450 3A4 (Homo sapiens), sequence (P08684 whole entry, looked up): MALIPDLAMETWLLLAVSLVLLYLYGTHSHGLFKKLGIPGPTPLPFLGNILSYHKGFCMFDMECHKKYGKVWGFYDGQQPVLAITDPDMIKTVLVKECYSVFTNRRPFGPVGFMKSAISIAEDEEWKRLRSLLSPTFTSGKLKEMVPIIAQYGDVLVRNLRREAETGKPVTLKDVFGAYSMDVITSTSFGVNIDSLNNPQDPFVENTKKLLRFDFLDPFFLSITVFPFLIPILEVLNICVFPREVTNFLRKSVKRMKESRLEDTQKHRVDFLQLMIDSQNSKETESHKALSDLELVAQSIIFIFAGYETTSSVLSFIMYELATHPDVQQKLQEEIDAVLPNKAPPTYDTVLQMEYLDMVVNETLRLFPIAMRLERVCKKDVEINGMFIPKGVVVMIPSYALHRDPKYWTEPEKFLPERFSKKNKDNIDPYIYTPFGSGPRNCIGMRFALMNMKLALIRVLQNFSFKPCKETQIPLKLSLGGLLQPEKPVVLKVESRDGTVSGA
How it was run: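 Signal was normalized against complete inhibition by 57 uM ketoconazole. The reaction used 20nM CYP3A4 with 25uM Luciferin-PPXE, 10-min compound preincubation and a 60-min NADPH-supported step at RT.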

[9] = target: Cytochrome P450 2D6 (Homo sapiens) (UniProt P10635); test: qHTS Assay for Inhibitors and Substrates of Cytochrome P450 2D6 (AID 891); further: potency means the concentration at half of the fitted maximal effect; nearly all actives have a fitted effect of over 60% in size
Cytochrome P450 2D6 (Homo sapiens), sequence (P10635 whole entry, looked up): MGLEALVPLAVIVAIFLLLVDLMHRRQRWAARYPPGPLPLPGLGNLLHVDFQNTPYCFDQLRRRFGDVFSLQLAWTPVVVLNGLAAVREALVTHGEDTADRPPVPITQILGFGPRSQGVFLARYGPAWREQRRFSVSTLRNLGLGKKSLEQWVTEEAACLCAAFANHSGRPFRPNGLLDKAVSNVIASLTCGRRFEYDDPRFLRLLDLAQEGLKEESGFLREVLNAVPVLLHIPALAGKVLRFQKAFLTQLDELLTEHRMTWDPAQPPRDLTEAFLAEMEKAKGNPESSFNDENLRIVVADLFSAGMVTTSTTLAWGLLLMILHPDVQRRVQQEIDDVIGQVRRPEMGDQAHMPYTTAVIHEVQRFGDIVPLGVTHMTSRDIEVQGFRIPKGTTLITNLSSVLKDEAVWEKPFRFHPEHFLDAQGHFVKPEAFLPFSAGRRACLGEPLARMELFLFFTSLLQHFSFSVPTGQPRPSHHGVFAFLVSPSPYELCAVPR
How it was run: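 Human CYP2D6 (5 nM) with 30 uM Luciferin-ME EGE (at Km) in 100 mM KPO4, compound preincubated 10 min, then NADPH regeneration system for 60 min at room temperature. Luciferin read by luminescence; normalized to 1.43 uM quinidine.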

[10] = qHTS Assay for Lipid Storage Modulators (AID 1519; calls by dose curve); conditions: Drosophila S3 cells, BODIPY lipid droplet/cell ratio, laser cytometry, cells loaded with oleic acid; for activity change, negative = inhibition: at 57.5 µM (top of the series)
How it was run: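 Cells seeded at 5,000 per well were treated with compounds over a concentration series and loaded with oleic acid (400 uM, as added). Lipid droplet fluorescence (488 nm excitation, 500-530 nm channel) was read by laser-scanning cytometry and normalized to 20 uM Triacsin C.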

[11] = Counterscreen qHTS for small molecule stabilizers of the endoplasmic reticulum resident proteome: GLuc-NoTag assay (AID 1508627);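 further: SH-SY5Y cells given compound then 100 nM thapsigargin to empty ER calcium; 0% = thapsigargin alone and -100% = DMSO vehicle control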
How it was run: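 Luminescence of Gaussia luciferase secreted into the medium (coelenterazine, 0.07x final, unlysed cells) was the read-out. Human SH-SY5Y neuroblastoma cells constitutively secreting untagged GLuc received compound for 19 h, then 100 nM thapsigargin for 4 h.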

[12] = Cell Viability qHTS for small molecule stabilizers of the endoplasmic reticulum resident proteome (AID 1508629); conditions: cell viability counter-screen, 100 nM thapsigargin for final 4 h
[13] = target: Calcium and integrin-binding protein 1 (Homo sapiens) (UniProt Q99828); test: Primary qHTS for Identification of Calcium Integrin Binding Protein 1 (CIB1) Competitor (AID 1508620)
Calcium and integrin-binding protein 1 (Homo sapiens), sequence (Q99828 whole entry, looked up): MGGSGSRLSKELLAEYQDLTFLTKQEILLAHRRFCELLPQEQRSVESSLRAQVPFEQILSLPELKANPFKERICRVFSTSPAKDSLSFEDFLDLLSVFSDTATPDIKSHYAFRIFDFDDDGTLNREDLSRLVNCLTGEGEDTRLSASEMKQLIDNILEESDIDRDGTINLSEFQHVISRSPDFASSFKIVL
How it was run: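 CIB1-GST (1 uM final) and compound incubated 15 min at room temperature before adding FITC-alphaIIb peptide tracer (100 nM final). Competition for binding read by fluorescence polarization (ex 480, em 540) after another 15 min at room temperature.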

[14] = target: Glucocorticoid receptor (Homo sapiens) (UniProt P04150); test: GR-GFP Redistribution (AID 450;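 active means compounds whose dose series gives a full or clear partial fitted curve of increased nuclear translocation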; further: potency means the concentration at half of the fitted maximal effect); conditions: U2OS GR-GFP nuclear translocation, laser cytometry, 2 h
[15] = target: Guanine nucleotide-binding protein G(i) subunit alpha-1 (Homo sapiens) (UniProt P63096); test: qHTS Assay for Inhibitors of RGS12 GoLoco Motif Activity (Green Fluorophore) (AID 879);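 further: 0% = labeled peptide with Gαi1 and full inhibition = labeled peptide alone without protein; negative values mean loss of peptide binding seen as reduced polarization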
Guanine nucleotide-binding protein G(i) subunit alpha-1 (Homo sapiens), sequence (P63096 whole entry, looked up): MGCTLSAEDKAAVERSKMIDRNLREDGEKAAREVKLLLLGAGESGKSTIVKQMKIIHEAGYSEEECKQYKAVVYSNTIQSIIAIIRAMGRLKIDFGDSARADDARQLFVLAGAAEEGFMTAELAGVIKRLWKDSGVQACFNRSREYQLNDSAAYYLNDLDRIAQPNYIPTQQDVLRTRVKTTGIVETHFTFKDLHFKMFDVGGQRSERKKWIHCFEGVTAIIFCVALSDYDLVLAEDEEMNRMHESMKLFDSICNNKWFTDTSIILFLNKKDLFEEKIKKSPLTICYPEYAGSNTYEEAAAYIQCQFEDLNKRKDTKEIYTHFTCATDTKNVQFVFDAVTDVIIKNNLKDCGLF
How it was run: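 Fluorescence polarization assay: 50 nM Gαi1 with 10 nM FITC-labeled RGS12 GoLoco peptide in 10 mM Tris pH 7.5, 150 mM NaCl, 0.1 mM GDP, 0.05% NP40, 10 min at room temperature with compound.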

[16] = qHTS Assay for Identification of Small Molecule Antagonists for NFkB Signaling Pathway (AID 895; active means well fitted inhibition curve with a large enough effect in the signal ratio, with a control signal flat, not every such curve was filed as active; the % refers to the signal ratio; further: potency means the concentration at half of the fitted maximal effect)
How it was run: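 Beta-lactamase reporter read-out (460 and 530 nm emission ratio, 405 nm excitation, 2 hrs substrate loading RT) after 5 hr stimulation with 10 pM TNF alpha in compound-treated NFkB-bla ME-180 cells in low-serum medium.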

[17] = qHTS Assay for Identification of Small Molecule Agonists for Thrombopoietin (TPO) Signaling Pathway (AID 917); further: on the % scale 0 is the no-effect control and ±100 the full control effect
How it was run: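 Activators of TPO signaling were sought in murine Ba/F3 cells transfected with the human receptor, using a luciferase gene driven by the Glycoprotein IIb promoter; 24-hr compound exposure at 37 C alongside 26 pM TPO, in IL-3-free medium.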

[18] = target: Muscarinic acetylcholine receptor M1 (Rattus norvegicus) (UniProt P08482); test: qHTS Assay for Antagonists of Acetylcholine Muscarinic M1 Receptor: Kinetic Measurement of Intracellular Calcium Response (AID 943);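 further: Fluo-4 calcium signal as peak divided by basal fluorescence over 4 min; nearly all actives have a fitted effect of over 75% in size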
How it was run: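 Intracellular calcium flux, recorded with Fluo-4 in a kinetic plate reader, served as signal; the response to carbachol at EC80 (100 nM final) was taken as maximal over minimal fluorescence after a 10 min compound pre-incubation in rat M1-CHO cells.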

[19] = target: Pyruvate kinase (Leishmania mexicana) (UniProt Q27686); test: qHTS Validation Assay for Inhibitors of Leishmania Mexicana Pyruvate Kinase (AID 945);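 further: 0% = DMSO only neutral control wells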
Pyruvate kinase (Leishmania mexicana), sequence (Q27686 2-499 E452W): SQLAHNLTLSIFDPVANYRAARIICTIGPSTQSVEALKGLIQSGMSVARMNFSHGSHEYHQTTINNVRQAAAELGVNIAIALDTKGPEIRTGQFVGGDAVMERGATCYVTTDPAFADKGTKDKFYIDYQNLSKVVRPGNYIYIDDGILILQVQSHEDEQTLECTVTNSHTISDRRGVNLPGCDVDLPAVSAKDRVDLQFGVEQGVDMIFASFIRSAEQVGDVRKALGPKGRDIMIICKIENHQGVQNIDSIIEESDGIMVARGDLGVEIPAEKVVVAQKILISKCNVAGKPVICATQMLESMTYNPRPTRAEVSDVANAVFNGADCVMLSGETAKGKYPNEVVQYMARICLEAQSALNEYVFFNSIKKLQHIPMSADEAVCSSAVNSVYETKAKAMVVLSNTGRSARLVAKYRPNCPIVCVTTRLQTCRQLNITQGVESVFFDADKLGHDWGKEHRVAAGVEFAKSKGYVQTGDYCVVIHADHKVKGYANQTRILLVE
How it was run: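 Substrate mix (0.5 mM PEP, 0.1 mM ADP, 7 mM MgCl2, 50 mM KCl, pH 7.2 imidazole) received compound by pin tool, then 0.2 nM LmPYK E451W. After 1 h at room temperature, PKLight was added and luminescence measured.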

[20] = target: Pyruvate kinase PKM (Homo sapiens) (UniProt P14618); test: qHTS Assay for Activators of Human Muscle Pyruvate Kinase (AID 954; active means well fitted curve in the direction sought with a large enough effect, not every such curve was filed as active;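 further: 0% = uninhibited enzyme and -100% = no enzyme or full thiadiazolimine inhibition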)
How it was run: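 Human PKM2 activity is measured as ATP generation, detected by luciferase-coupled luminescence. The enzyme (0.1 nM) acts on 0.5 mM PEP and 0.1 mM ADP for 1 h at ambient temperature; data are normalized to uninhibited and full-inhibition wells.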

[21] = target: Alpha-galactosidase A (Homo sapiens) (UniProt P06280); test: Counterscreen for Glucocerebrosidase Inhibitors: qHTS Assay for Human alpha-Galactosidase at pH 4.5 (AID 992); further: 0% is about no effect
Alpha-galactosidase A (Homo sapiens), sequence (P06280 whole entry, looked up): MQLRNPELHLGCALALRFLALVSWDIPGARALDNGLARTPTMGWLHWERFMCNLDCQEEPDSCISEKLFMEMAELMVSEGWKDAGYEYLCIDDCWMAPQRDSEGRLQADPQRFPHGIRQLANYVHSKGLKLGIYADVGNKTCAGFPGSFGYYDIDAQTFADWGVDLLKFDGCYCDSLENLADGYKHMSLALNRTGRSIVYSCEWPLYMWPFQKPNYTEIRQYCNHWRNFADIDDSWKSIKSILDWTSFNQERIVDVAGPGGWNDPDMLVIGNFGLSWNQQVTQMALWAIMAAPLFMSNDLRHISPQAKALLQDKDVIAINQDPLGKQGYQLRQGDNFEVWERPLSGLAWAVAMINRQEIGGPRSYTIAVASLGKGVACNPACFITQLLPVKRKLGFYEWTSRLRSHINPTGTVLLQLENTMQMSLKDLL
How it was run: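 Quantitative HTS: compounds tested from 0.7 nM up to 77 uM against 2 nM enzyme with 80 uM 4-MU alpha-D-galactopyranoside. The 20 min room-temperature reaction is stopped with 1M NaOH/1M glycine, pH 10.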

[22] = target: alpha-glucosidase (Oryza sativa, rice) (UniProt Q653V4); test: Counterscreen for Glucocerebrosidase Inhibitors: qHTS Assay for Rice alpha-Glucosidase at pH 5.0 (AID 997);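 further: 0% = full activity with enzyme and -100% = basal without enzyme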
How it was run: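 Rice alpha-glucosidase (4 nM final) with 400 uM 4-methylumbelliferyl-alpha-D-glucopyranoside in citrate buffer pH 5.0, 20 min at room temperature, stopped at pH 10; fluorescence 365/440 nm, compounds 0.7 nM–77 uM, AC50 from Hill fits.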

[23] = target: DNA dC->dU-editing enzyme APOBEC-3G (Homo sapiens) (UniProt Q9HC16); test: qHTS for inhibitors of Vif-A3G interactions: Validation (AID 588379); further: 0% is about no effect
DNA dC->dU-editing enzyme APOBEC-3G (Homo sapiens), sequence (Q9HC16 whole entry, looked up): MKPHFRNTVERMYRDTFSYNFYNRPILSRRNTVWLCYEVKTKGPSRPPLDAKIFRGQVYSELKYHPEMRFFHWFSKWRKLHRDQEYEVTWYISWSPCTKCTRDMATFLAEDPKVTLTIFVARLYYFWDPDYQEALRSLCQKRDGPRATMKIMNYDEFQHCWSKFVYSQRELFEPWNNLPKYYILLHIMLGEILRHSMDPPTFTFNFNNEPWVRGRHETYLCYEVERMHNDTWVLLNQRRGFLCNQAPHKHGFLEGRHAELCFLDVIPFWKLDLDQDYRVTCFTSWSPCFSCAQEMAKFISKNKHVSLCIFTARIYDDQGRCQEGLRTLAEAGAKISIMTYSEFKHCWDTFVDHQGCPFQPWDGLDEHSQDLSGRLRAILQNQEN
How it was run: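 HeLa cells stably expressing Vif and A3G-eYFP, 700 cells/well, incubated overnight at 37 deg C, then exposed to compound overnight at 37 deg C. Inhibition of Vif-mediated degradation read as increased yellow fluorescence (Ex 488/Em 500-530) by laser-scanning cytometry.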

[24] = Confirmatory qHTS for small molecule stabilizers of the endoplasmic reticulum resident proteome: Secreted ER Calcium Modulated Protein (SERCaMP) assay (AID 1508628); further: potency means the concentration at half of the fitted maximal effect; nearly all actives have a fitted effect of over 40% in size
How it was run: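 We seeded SH-SY5Y-GLuc-SERCaMP cells, added compounds (three concentrations in the primary run, eleven up to 76.6 uM in confirmation), incubated 16 h, depleted ER calcium with thapsigargin, and read luciferase 4 h later.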

[25] = target: Lysosomal acid glucosylceramidase (Homo sapiens) (UniProt P04062); test: Glucocerebrosidase-p2 (AID 348; in the data active means potency below about 10 µM; further: potency means the concentration at half of the fitted maximal effect); conditions: purified GBA, blue fluorogenic substrate, 40 min
Lysosomal acid glucosylceramidase (Homo sapiens), sequence (P04062 whole entry, looked up): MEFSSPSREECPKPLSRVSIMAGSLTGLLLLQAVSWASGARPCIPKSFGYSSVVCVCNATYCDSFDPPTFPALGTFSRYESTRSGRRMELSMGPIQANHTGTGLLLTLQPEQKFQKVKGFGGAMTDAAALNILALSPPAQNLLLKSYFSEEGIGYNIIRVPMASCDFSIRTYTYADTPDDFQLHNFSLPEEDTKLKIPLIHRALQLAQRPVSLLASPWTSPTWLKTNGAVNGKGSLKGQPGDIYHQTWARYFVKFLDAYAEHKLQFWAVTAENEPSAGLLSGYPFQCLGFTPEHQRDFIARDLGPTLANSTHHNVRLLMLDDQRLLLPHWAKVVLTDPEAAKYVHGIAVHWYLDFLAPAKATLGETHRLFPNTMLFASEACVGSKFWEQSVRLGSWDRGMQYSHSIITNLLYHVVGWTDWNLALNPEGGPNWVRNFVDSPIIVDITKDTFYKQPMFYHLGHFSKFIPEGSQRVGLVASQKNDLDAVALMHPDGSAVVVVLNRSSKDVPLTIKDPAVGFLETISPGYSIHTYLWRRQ
How it was run: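 Compounds titrated from 0.6 nM upwards against 0.2 nM enzyme in pH 5.9 citric acid/KH2PO4, taurocholate, tween-20; blue fluorogenic substrate 80 uM, 40 min room temperature, stopped and read Ex 365/Em 440 for AC50.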

[26] = target: Cytochrome P450 1A2 (Homo sapiens) (UniProt P05177); test: p450-cyp1a2 (AID 410; calls by dose curve;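 further: -100% = full effect of reference inhibitor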)
How it was run: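 Inhibition was calculated relative to 57 uM furafylline (full inhibition). The reaction used human CYP1A2 at 20nM with Luciferin-ME at its Km, 100uM, driven by an NADPH-regenerating system for 60 min at room temperature.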

[27] = measured here: cell count channel max response
[28] = measured here: lipid channel max response

c1ccc(N2CCCC3(CCNCC3)C2)cc1
14.8%: max response [10, 28]
active: Potency [9] 7.94 µM
inactive: Potency [1] > 20 µM | outcome [2] | activity change, negative = inhibition ([3]; at 7.69 µM (top of the series)) -13.8% | outcome [4] | Potency [5] > 46 µM | outcome [6] | Potency [7] | Potency [8] | activity change, negative = inhibition [10] 4.45% | outcome [11] | max response [12] -4.75%
4.47%: max response [10, 27]

Oc1cccc2cc(N3CCNCC3)cnc12
inactive: outcome [13]

O=S(=O)(Nc1ccc(-c2ccccc2)cc1)c1ccc(NCc2cccc(Cl)c2O)cc1
inactive: outcome [13]

N#C/C(=C\c1ccc(O)c(O)c1)C(N)=S
inactive: activity change, negative = inhibition ([3]; at 38 µM (top of the series)) -11.5% | Potency [14] > 46 µM | Potency [5] > 46 µM | outcome [6] | Potency [7] | outcome [15] | Potency [8] | outcome [17] | Potency [18] | Potency [19] | outcome [20] | outcome [21] | outcome [22] | outcome [23]
active: Potency [16] 5.62 µM | Potency [24] 10 µM

CCOc1ccc(CCNC(=O)c2cc3ccccc3n2Cc2cccc(C)c2)cc1OCC
inactive: outcome [13]

N#Cc1c(-c2ccc([N+](=O)[O-])o2)no[n+]1[O-]
inactive: outcome [13]

c1cc(N2CCCC3(CCNCC3)C2)ccn1
inactive: Potency [25] > 11.4 µM | outcome [2] | Potency [26] | outcome [4] | Potency [5] > 46 µM | outcome [6] | Potency [7] | Potency [8] | activity change, negative = inhibition [10] 4.41%
active: Potency [24] 14.1 µM
13.5%: max response [10, 27]
21.3%: max response [10, 28]
